Source: the supplement of paper PMC10849652
About 7,900 targets were measured; listed, in parts, are those with a hit and a random draw of the rest. About 0.6% of all pairs of compound and target were hits. Unmarked numbers belong to inactive results.

These targets were tested with C[C@H](Nc1ncnc2nc[nH]c12)c1cc2cccc(Cl)c2c(=O)n1-c1ccccc1 [duvelisib] (assay: log2 fold change, soluble protein after heating vs DMSO (PISA); higher = thermal stabilisation; K562 cells, 10 uM, 30 min; active = over 0.2 and 3.5 SD of the protein, either way, in both replicates (recomputed)).
Procedure, shortened: (§1)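 Soluble protein was defined as the supernatant after 21,000xg for 90 min. It came from K562 cells at 2×10^6 cells/mL given 10 μM compound for 30 min, heated in aliquots for 3 min across 48°C-58°C, pooled, and extracted in PBS with 0.5% NP-40 at 4°C, and was quantified by TMTpro 16plex LC-MS/MS with equalised channel sums. Thermal stability against control samples, from duplicates, is reported as log2 fold change.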

Chain of UniProt Q9UHX1 (Q9UHX1 whole entry, looked up): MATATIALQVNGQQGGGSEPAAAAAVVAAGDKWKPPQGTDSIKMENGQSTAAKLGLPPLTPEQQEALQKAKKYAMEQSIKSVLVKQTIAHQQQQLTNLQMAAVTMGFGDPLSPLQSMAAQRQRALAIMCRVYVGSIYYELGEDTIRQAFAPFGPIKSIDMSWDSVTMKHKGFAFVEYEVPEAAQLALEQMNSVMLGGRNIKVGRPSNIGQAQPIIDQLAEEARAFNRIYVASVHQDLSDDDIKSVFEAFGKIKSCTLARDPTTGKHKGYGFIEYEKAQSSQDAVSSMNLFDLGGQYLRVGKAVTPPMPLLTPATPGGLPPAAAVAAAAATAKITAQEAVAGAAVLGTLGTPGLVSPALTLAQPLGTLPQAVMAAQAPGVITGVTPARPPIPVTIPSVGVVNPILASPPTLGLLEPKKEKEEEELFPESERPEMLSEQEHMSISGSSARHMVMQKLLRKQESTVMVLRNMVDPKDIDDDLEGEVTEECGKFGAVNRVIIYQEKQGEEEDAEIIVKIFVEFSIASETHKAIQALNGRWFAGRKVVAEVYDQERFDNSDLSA
Chain of UniProt Q14442 (Q14442 whole entry, looked up): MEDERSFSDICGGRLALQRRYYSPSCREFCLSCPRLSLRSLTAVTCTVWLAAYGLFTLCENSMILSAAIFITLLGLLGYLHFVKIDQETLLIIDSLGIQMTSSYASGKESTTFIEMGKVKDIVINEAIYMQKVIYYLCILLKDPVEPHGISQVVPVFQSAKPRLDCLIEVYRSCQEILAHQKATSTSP
Chain of UniProt Q15126 (Q15126 whole entry, looked up): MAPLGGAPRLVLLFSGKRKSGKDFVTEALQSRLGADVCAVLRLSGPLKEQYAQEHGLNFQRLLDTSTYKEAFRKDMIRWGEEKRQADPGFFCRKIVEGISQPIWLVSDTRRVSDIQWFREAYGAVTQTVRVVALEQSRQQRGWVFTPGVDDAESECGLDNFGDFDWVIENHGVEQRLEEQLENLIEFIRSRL
Chain of UniProt Q15173 (Q15173 whole entry, looked up): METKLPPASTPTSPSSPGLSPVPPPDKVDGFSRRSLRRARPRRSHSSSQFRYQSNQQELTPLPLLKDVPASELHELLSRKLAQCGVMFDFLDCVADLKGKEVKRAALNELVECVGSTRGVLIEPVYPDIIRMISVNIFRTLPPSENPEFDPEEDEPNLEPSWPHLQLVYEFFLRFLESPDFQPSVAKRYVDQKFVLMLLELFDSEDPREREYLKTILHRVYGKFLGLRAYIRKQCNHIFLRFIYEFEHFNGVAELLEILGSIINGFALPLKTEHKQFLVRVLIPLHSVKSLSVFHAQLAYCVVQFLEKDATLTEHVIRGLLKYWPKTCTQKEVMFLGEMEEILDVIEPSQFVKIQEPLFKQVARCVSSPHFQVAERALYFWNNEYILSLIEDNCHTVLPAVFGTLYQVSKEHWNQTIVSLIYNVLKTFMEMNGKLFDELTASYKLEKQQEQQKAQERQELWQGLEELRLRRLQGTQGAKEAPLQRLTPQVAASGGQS
Chain of UniProt Q86UU1 (Q86UU1 whole entry, looked up): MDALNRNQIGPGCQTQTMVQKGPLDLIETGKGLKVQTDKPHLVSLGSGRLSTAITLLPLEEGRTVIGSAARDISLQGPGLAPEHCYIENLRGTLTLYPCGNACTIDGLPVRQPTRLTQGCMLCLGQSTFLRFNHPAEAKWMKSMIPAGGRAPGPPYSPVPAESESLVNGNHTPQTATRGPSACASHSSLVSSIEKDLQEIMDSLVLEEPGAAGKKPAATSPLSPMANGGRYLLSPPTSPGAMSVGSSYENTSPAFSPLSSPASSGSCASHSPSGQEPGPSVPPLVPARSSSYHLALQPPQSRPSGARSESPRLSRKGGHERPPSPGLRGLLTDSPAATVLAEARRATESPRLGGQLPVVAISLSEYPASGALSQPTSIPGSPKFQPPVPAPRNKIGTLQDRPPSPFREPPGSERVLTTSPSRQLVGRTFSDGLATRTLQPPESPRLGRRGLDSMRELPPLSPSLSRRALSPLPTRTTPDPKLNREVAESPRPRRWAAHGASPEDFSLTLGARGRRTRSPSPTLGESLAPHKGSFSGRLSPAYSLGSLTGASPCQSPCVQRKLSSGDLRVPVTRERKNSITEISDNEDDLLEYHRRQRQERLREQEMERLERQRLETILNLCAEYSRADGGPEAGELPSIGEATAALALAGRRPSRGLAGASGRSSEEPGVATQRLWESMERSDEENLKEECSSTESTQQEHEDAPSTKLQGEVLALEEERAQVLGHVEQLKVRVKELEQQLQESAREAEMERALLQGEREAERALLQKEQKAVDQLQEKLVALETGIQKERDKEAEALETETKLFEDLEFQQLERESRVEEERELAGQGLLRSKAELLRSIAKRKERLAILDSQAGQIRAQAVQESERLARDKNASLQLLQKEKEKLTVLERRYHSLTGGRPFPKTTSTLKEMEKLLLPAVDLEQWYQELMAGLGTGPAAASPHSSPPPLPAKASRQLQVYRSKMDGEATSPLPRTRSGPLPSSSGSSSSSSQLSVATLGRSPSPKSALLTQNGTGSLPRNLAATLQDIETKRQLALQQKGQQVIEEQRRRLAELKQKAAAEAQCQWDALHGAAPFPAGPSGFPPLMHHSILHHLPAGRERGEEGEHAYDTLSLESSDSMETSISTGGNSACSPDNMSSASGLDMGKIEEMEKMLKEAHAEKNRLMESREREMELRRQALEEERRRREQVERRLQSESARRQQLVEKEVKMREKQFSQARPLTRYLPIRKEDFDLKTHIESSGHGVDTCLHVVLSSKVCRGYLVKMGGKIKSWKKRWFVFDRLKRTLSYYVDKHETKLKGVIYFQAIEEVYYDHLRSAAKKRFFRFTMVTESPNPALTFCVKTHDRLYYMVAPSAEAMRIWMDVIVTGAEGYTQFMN
Chain of UniProt Q14671 (Q14671 whole entry, looked up): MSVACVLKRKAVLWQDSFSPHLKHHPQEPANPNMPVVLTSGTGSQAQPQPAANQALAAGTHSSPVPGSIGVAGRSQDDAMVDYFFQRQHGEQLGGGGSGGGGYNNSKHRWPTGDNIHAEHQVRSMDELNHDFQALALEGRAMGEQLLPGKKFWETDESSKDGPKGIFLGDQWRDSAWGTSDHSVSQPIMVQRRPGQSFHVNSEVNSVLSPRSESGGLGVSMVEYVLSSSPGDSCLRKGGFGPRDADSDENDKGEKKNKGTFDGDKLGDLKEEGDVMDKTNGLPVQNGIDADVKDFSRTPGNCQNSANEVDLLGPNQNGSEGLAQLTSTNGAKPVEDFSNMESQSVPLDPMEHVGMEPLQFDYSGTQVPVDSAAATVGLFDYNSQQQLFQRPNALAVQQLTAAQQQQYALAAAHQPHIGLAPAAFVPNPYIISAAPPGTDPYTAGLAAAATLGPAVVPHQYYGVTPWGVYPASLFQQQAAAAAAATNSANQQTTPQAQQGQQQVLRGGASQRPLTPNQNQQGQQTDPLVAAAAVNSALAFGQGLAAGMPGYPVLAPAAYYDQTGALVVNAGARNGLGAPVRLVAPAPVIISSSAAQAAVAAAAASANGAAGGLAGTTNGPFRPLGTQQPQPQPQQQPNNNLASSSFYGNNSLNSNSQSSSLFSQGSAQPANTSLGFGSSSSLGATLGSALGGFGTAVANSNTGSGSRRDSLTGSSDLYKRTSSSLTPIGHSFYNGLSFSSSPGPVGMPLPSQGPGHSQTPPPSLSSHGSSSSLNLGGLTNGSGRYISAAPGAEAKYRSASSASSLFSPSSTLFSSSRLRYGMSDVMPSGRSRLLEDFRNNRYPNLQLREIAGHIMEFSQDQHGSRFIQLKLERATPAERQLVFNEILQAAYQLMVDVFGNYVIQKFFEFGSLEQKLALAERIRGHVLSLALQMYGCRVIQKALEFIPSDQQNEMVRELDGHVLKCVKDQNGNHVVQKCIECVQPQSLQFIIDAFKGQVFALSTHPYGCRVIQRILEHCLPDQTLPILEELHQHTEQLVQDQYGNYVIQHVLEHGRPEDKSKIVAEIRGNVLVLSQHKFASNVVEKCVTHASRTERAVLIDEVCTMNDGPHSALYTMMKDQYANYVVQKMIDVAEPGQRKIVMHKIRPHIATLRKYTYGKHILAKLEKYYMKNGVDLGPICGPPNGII
Chain of UniProt Q9BZL4 (Q9BZL4 whole entry, looked up): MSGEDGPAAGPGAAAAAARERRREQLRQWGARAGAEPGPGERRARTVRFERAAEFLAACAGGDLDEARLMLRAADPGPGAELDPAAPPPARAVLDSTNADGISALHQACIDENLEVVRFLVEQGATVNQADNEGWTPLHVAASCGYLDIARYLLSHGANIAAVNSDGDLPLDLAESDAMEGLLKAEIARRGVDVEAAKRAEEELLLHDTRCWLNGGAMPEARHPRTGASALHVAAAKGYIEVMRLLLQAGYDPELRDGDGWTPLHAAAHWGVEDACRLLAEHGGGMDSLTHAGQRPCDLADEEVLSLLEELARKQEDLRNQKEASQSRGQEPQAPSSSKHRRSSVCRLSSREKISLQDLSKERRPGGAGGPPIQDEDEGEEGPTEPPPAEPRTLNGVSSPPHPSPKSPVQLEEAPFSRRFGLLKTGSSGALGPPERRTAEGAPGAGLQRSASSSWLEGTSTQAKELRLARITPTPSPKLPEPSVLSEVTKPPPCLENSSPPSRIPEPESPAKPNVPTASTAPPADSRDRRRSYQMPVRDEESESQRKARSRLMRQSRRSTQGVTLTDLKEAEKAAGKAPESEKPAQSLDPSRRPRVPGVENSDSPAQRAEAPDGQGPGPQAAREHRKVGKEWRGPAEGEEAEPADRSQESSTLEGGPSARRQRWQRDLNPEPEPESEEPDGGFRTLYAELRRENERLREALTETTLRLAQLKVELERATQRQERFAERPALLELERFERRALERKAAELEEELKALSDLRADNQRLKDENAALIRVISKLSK

Target | log2 fold change
PIAS4 (UniProt Q8N2W9) | 0.036
PKM isoform 2 (UniProt P14618) | -0.001
PTPA (UniProt A6PVN8) | -0.002
PSMC3 (UniProt E9PLG2) | 0.245
PAN2 (UniProt Q504Q3) | -0.032
PMVK (UniProt Q15126) | -0.055
POLR2E (UniProt P19388) | -0.001
PUM1 (UniProt Q14671) | -0.187
PHLDB1 isoform 2 (UniProt Q86UU1) | -0.759 (active)
PPP2R5B (UniProt Q15173) | 0.16
PUF60 isoform 2 (UniProt Q9UHX1) | 0.163
PIGH (UniProt Q14442) | -0.034
PEX5 isoform 4 (UniProt P50542) | -0.379
PPP1R12C (UniProt Q9BZL4) | -0.011
PCBP2 (UniProt F8VZX2) | -0.147
PSMA3 (UniProt H0YJ03) | 0.092
POLB (UniProt P06746) | -0.178

What follows are targets tested with Cc1cc(Nc2cc(CN3CCOCC3)c3nc(C)c(Cc4ccc(Cl)cc4F)n3n2)n[nH]1 [gandotinib] in the same assay as above.
Procedure, shortened: as §1

Target | log2 fold change
PIAS4 (UniProt Q8N2W9) | -0.013
PKM isoform 2 (UniProt P14618) | 0.131
PRKD2 (UniProt M0R346) | 0.109
PTPA (UniProt A6PVN8) | -0.048
PTEN isoform 2 (UniProt P60484) | 0.312
PRR14L (UniProt Q5THK1) | -0.084
PMVK (UniProt Q15126) | -0.705 (active)
POLR2E (UniProt P19388) | 0.157
PUM1 (UniProt Q14671) | 0.207
PCF11 (UniProt O94913) | -0.149
PHLDB1 isoform 2 (UniProt Q86UU1) | -0.281
PPP2R5B (UniProt Q15173) | -0.277
PIGH (UniProt Q14442) | 0.036
PIM1 isoform 2 (UniProt P11309) | -0.084
PPP1R12C (UniProt Q9BZL4) | -0.001
PSMC1 (UniProt G3V4X1) | 0.066
POLB (UniProt P06746) | 0.081

Each target was assayed with Cc1cc(Nc2cc(N3CCN(C)CC3)nc(Sc3ccc(NC(=O)C4CC4)cc3)n2)n[nH]1 [tozasertib] in the same assay as above.
Procedure, shortened: as §1

Target | log2 fold change
PCNX1 (UniProt Q96RV3) | 0.071
PIAS4 (UniProt Q8N2W9) | -0.009
PKM isoform 2 (UniProt P14618) | 0.056
PTPA (UniProt A6PVN8) | -0.069
PDE4A (UniProt P27815) | 0.027
PSMC3 (UniProt E9PLG2) | -0.288
PRR14L (UniProt Q5THK1) | -0.247
PMVK (UniProt Q15126) | -0.186
POLR2E (UniProt P19388) | 0.02
PUM1 (UniProt Q14671) | 0.019
PHLDB1 isoform 2 (UniProt Q86UU1) | -0.126
PUF60 isoform 2 (UniProt Q9UHX1) | 0.193
PSMD8 (UniProt K7ERW6) | -0.231
PIGH (UniProt Q14442) | 0
PEX5 isoform 4 (UniProt P50542) | -0.013
PPP1R12C (UniProt Q9BZL4) | 0.091
PSMA3 (UniProt H0YJ03) | -0.049
POLB (UniProt P06746) | 0.077

Each target was assayed with Cc1cc(SCc2sc(-c3ccc(C(F)(F)F)cc3)nc2C)ccc1OCC(=O)O in the same assay as above.
Procedure, shortened: as §1

Target | log2 fold change
PIAS4 (UniProt Q8N2W9) | 0.021
PKM isoform 2 (UniProt P14618) | 0.12
PTPA (UniProt A6PVN8) | -0.203
PSMC3 (UniProt E9PLG2) | -0.101
PAN2 (UniProt Q504Q3) | 0.299
PMVK (UniProt Q15126) | 0.333
POLR2E (UniProt P19388) | 0.089
PUM1 (UniProt Q14671) | 0.203
PHLDB1 isoform 2 (UniProt Q86UU1) | 0.108
PPP2R5B (UniProt Q15173) | -0.002
PUF60 isoform 2 (UniProt Q9UHX1) | 0.04
PIGH (UniProt Q14442) | 0.04
PEX5 isoform 4 (UniProt P50542) | -0.047
PPP1R12C (UniProt Q9BZL4) | 0.018
PCBP2 (UniProt F8VZX2) | 0.065
PSMA3 (UniProt H0YJ03) | -0.07
POLB (UniProt P06746) | -0.045
